“And” between values parts separate entries of the source, which are not always exact repeats. Equal entries are not always repeated. Inconclusive results are not listed. The source made the active and inactive calls. Unless noted, calls come from the whole dose curve.

Experiment [1] is described as follows: Nuclear factor erythroid 2-related factor 2/antioxidant responsive element (Nrf2/ARE) small molecule agonists: luciferase reporter gene qHTS assay in human keratinocytes (AID 1919969). Note: nearly all actives have a fitted effect of over 35% in size. Note: potency is the fitted concentration of half-maximal effect.
Experiment [2] addresses Gonadotropin-releasing hormone receptor (Homo sapiens) (UniProt P30968). The experiment is described as follows: Human gonadotropin-releasing hormone receptor (GnRHR) small molecule agonists, calcium flux assay in GnRHR-HEK293 cells (AID 1920063). Note: nearly all actives have a fitted effect of over 35% in size. The method in brief:
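Calcium flux, agonist mode, human GnRHR stably integrated in HEK293; dye 1 h at 37 C before compound; Ex/Em=480/540 kinetic read, 3 min; 15 concentrations, triplicate.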
(Calcium flux is commonly read through the fluorescence of an indicator in the cells.)

Experiment [3] is described as follows: G protein-coupled receptor (GPCR) small molecule agonists, calcium flux assay: HEK293 wild type cell line counter screen (AID 1920065). Summed up:
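Non-specific calcium responders were flagged by adding DMSO-dissolved compounds to dye-loaded cells and reading 480/540 nm fluorescence each second for 3 min; ATP served as positive control.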

The nature of experiment [4]: p53 small molecule agonists, cell-based qHTS assay with human liver microsomes (AID 1963577).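 Note: p53 response element beta-lactamase reporter cells with liver microsomes plus NADPH.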 The method in brief: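 Steps: plate p53RE-bla cells, incubate 5 h at 37 C; add compound in DMSO; add microsomes (0.5 mg/mL final) and NADPH (0.5 mg/mL final); incubate 16 h at 37 C; add LiveBLAzer, 2 h RT; read fluorescence.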
(qHTS replaces the single test concentration by a dilution series.)

Experiment [5] is described as follows: p53 small molecule agonists, cell-based qHTS assay with rat liver microsomes (AID 1963578). Summed up: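 Metabolic activation is supplied by rat liver microsomes with NADPH (each 0.5 mg/mL final). p53RE-bla cells incubate with compound 16 h at 37 C; reporter activity is measured by LiveBLAzer fluorescence.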
Experiment [6] can be described thus: p53 small molecule agonists, cell-based qHTS assay with rat liver microsomes: qHTS cell viability counter screen (AID 1963580). Note: nearly all actives have a fitted effect of over 45% in size. Summed up:
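Luminescent ATP readout (CellTiter-Glo, 30 min at room temperature) reports viability of p53RE-bla HCT-116 cells after 16 h at 37 C with test compounds under metabolic activation by rat liver microsomes and NADPH at 0.5 mg/mL final each.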

A short description of experiment [7]: p53 small molecule agonists, cell-based qHTS assay: qHTS cell viability counter screen (AID 1963581). Note: nearly all actives have a fitted effect of over 45% in size. Summed up:
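Multiplexed with the reporter read, a CellTiter-Glo step (30 min, room temperature) gauges ATP-based viability of HCT-116 p53RE-bla cells after 16 h compound incubation at 37 C.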

The nature of experiment [8]: p53 small molecule agonists, cell-based qHTS assay (AID 1963582; active = well fitted activation curve with a large enough effect in the signal ratio in the repeat runs, not every such curve was filed as active; the % refers to the signal ratio). The method in brief: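 Beta-lactamase reporter cells (p53RE-bla) treated with compounds for 16 h at 37 C; FRET substrate, 2 h, room temperature; fluorescence intensity.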
Experiment [9] concerns the target 5-hydroxytryptamine receptor 2A (Homo sapiens) (UniProt P28223). The experiment is described as follows: 5-hydroxytryptamine receptor 2A (HTR2A) small molecule antagonists, cell-based qHTS assay (AID 1963586). Note: nearly all actives have a fitted effect of over 45% in size. Note: potency is the fitted concentration of half-maximal effect. The method in brief: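 CHO cells stably expressing human HTR2A were plated for 18 h at 37 C, then loaded with calcium dye for 1 h. Compounds were preincubated 5 min at room temperature before DOI (4 nM solution) was added. Kinetic fluorescence was read for 3 min.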

Experiment [10] has the same target. The experiment is described as follows: 5-hydroxytryptamine receptor 2A (HTR2A) small molecule agonists, cell-based qHTS assay (AID 1963587). Note: nearly all actives have a fitted effect of over 30% in size. Note: potency is the fitted concentration of half-maximal effect. Summed up: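 HTR2A-CHO cells, plated 18 h at 37 C/5% CO2, dye-loaded 1 h at 37 C; compounds in DMSO added by pin tool (agonist mode). Intracellular calcium flux read as kinetic fluorescence on FDSS over 2 min at 1 s intervals.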

Experiment [11] has as its target Muscarinic acetylcholine receptor M1 (Homo sapiens) (UniProt P11229). The experiment can be described thus: Cholinergic receptor muscarinic 1 (CHRM1) small molecule antagonists, cell-based qHTS assay (AID 1963588). Note: nearly all actives have a fitted effect of over 40% in size. Note: potency is the fitted concentration of half-maximal effect. The method in brief: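 Compounds were tested at 15 concentrations in three independent runs. Dye-loaded CHRM1-CHO cells were exposed 5 min at room temperature before stimulation by acetylcholine added at 50nM. Intracellular calcium was read kinetically on FDSS for 3 min.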

Experiment [12] has the same target. The experiment can be described thus: Cholinergic receptor muscarinic 1 (CHRM1) small molecule agonists, cell-based qHTS assay (AID 1963589). Note: nearly all actives have a fitted effect of over 35% in size. The method in brief:
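qHTS, 15-point titration, 3 independent runs: compounds pin-transferred onto dye-loaded CHRM1-CHO cells (human M1), calcium fluorescence followed every second to detect agonism.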

Experiment [13] has as its target Beta-2 adrenergic receptor (Homo sapiens) (UniProt P07550). The experiment can be described thus: Adrenergic beta2 receptor (ADRB2) small molecule antagonists, cell-based qHTS assay (AID 1963592). Note: series mostly up to about 92 µM; nearly all actives have a fitted effect of over 50% in size. The method in brief: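 Assay format: CHO-ADRB2 cells, 18-20hr seeding at 37C/5% CO2, then compound plus 1nM isoproterenol agonist mix for 0.5hr RT. Homogeneous time-resolved fluorescence cAMP detection after 1hr, expressed as 665/615 nm ratio.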

The target is the same in experiment [14]. The experiment can be described thus: Adrenergic beta2 receptor (ADRB2) small molecule agonists, cell-based qHTS assay (AID 1963593).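 Note: CHO cells stably overexpressing human ADRB2.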 Summed up: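 CHO cells stably over-expressing ADRB2 were plated overnight at 37C, then dosed with compounds plus a stimulation mix containing 100uM IBMX and 25uM Ro-20-1724 for 0.5hr at room temperature. cAMP was measured by HTRF competition, 1hr.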

Experiment [15] has as its target KiSS-1 receptor (Homo sapiens) (UniProt Q969F8). The experiment is described as follows: Human kisspeptin (KISS1R) small molecule agonists, calcium flux assay in KISS1R-HEK293 cells (AID 1920064; active = well fitted activation curve with a large enough effect in the repeat runs). Summed up: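 Triplicate 15-concentration series were applied to dye-loaded human KISS1R HEK293 cells, and agonist-evoked calcium fluorescence was captured for 3 min.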

Experiment [16] is described as follows: p53 small molecule agonists, cell-based qHTS assay with human liver microsomes: qHTS cell viability counter screen (AID 1963579). Note: nearly all actives have a fitted effect of over 45% in size. Summed up: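 After the 460/530 nm beta-lactamase read, CellTiter-Glo was added to the same wells and luminescence measured after 30 min at room temperature, giving viability of p53RE-bla cells treated 16 h with compounds plus microsomes and NADPH.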

Experiment [17] deals with D(2) dopamine receptor (Homo sapiens) (UniProt P14416). The experiment is described as follows: Dopamine D2 receptor (DRD2) small molecule agonists, cell-based qHTS assay (AID 1963594). Note: nearly all actives have a fitted effect of over 35% in size. The method in brief:
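HEK293 cells stably expressing DRD2 were cultured 24 h at 37 C, then given Ro20-1724 (0.1 mM final) and compounds for 10 min at room temperature. NKH477 (200nM) was then added for 30 min. cAMP was read by HTRF.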

For experiment [18] the target is unchanged. The experiment can be described thus: Dopamine D2 receptor (DRD2) small molecule antagonists, cell-based qHTS assay (AID 1963595; active = well fitted inhibition curve with a large enough effect in the signal ratio in the repeat runs, with a control signal flat; the % refers to the signal ratio). Summed up: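 HEK293 cells stably expressing DRD2 were preincubated with 0.1 mM Ro20-1724, then with compound for 10 min at room temperature. Cells were stimulated with 200 nM NKH477 plus 12 nM quinpirole for 30 min, and cAMP was read by HTRF.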

A short description of experiment [19]: cAMP Responsive Elements (CRE) small molecule agonists, cell-based qHTS assay (AID 1963590). The method in brief:
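Quantitative HTS for CRE agonists: HEK 293T CRE-bla cells, overnight plating, 3 h compound incubation at 37 C/5% CO2, then 2 h room-temperature LiveBLAzer B/G FRET substrate loading.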

Experiment [20] is described as follows: cAMP Responsive Elements (CRE) small molecule antagonists, cell-based qHTS assay (AID 1963591; active = well fitted inhibition curve with a large enough effect in the signal ratio in the repeat runs, not every such curve was filed as active; the % refers to the signal ratio). The method in brief:
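Fluorescence intensity from cleaved LiveBLAzer B/G substrate (2 h, room temperature) quantified CRE-bla activity in HEK 293T cells exposed 3 h to compound with 0.25 uM final NKH477.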

Chain of D(2) dopamine receptor (Homo sapiens) (P14416 whole entry, looked up): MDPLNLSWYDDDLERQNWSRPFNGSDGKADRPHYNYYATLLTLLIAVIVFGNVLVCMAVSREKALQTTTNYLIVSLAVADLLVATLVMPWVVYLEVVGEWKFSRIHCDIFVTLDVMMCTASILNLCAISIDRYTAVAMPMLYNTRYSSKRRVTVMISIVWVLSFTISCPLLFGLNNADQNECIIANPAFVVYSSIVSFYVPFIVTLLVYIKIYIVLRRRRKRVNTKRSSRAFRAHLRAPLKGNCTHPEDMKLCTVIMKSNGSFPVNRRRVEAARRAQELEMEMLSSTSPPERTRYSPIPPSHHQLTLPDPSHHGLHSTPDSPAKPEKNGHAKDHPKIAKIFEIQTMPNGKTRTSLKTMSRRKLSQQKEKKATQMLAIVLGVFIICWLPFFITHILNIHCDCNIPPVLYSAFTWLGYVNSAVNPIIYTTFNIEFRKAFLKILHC
Chain of KiSS-1 receptor (Homo sapiens) (Q969F8 whole entry, looked up): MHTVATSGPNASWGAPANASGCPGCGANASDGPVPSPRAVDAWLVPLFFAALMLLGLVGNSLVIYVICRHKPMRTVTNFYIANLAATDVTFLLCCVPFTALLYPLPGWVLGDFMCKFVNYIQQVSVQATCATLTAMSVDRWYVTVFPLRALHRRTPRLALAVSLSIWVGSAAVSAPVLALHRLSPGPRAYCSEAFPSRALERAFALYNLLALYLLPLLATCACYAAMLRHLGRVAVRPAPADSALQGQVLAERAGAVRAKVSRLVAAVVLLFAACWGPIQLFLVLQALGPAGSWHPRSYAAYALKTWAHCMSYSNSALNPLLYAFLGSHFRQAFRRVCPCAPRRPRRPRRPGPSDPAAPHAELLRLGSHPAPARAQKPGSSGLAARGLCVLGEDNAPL
Chain of Muscarinic acetylcholine receptor M1 (Homo sapiens) (P11229 whole entry, looked up): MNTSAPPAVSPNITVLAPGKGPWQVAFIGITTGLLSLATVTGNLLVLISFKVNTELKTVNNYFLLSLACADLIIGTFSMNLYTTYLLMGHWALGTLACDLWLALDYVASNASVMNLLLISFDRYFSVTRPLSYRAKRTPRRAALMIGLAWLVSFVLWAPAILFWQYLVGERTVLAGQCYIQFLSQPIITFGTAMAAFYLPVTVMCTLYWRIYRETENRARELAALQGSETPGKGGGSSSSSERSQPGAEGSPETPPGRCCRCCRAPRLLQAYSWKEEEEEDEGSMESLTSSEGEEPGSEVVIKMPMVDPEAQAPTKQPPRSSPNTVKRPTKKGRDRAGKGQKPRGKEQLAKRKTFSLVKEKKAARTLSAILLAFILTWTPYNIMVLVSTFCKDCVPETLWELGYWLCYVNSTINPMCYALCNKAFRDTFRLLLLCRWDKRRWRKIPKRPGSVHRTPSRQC
Chain of 5-hydroxytryptamine receptor 2A (Homo sapiens) (P28223 whole entry, looked up): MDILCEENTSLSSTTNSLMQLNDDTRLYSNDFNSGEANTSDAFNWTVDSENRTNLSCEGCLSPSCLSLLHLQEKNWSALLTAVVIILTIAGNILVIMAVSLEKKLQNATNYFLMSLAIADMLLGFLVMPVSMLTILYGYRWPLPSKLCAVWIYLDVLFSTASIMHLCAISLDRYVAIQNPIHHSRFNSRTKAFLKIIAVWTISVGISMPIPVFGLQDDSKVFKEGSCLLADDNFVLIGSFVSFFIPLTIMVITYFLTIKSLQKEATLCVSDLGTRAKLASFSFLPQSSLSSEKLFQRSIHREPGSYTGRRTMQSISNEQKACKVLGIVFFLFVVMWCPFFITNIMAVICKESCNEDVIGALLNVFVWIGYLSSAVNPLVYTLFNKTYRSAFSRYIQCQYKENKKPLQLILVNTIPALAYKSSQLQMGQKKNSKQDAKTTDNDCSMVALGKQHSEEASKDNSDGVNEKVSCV
Chain of Beta-2 adrenergic receptor (Homo sapiens) (P07550 whole entry, looked up): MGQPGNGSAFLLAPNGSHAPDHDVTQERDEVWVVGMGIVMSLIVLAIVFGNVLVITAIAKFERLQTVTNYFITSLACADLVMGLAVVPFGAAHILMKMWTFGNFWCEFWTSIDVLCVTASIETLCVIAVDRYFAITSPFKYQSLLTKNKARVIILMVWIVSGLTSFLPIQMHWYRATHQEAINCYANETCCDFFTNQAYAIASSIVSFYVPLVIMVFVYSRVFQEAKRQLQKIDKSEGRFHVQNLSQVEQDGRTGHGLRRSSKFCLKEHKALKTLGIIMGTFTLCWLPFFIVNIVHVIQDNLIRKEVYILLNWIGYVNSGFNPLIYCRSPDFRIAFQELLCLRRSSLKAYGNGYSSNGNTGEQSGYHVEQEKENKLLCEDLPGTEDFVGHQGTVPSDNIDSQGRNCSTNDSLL
Chain of Gonadotropin-releasing hormone receptor (Homo sapiens) (P30968 whole entry, looked up): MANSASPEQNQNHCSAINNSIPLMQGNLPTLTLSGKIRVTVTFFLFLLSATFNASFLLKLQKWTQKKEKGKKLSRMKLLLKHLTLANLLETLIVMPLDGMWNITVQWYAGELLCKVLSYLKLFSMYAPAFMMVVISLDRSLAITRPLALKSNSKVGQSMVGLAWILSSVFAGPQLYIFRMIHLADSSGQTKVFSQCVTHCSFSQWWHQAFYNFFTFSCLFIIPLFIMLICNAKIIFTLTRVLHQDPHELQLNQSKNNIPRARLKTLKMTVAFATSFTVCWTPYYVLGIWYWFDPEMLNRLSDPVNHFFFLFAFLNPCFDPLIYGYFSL

Take `CCCN(CCc1cccs1)[C@H]1CCc2c(O)cccc2C1`: the Potency result in experiment [1], in [2], in [3], in experiment [4], in experiment [5] and in experiment [6] was “inactive” in each case. Also, the Potency result in experiment [7], in experiment [8], in [12], in [13] and in experiment [14] was “inactive” in each case. Besides, the results for the Potency in experiment [9], in [10] and in experiment [11] were 0.365 µM (active), 0.12 µM (active) and 10.3 µM (active), respectively.
For `c1cc(N(CC2CO2)CC2CO2)ccc1OCC1CO1` (stereo not drawn), in experiment [1], the Potency was 27.3 µM (active) and 24.3 µM (active). Also, the Potency entry in experiment [2], in experiment [15], in [16], in experiment [6], in experiment [7] and in experiment [9] was “inactive” in each case. Further, the Potency result in experiment [10], in experiment [11], in [12], in [13], in [17] and in experiment [18] was “inactive” throughout.
Regarding `O=C(Oc1ccccc1)c1ccc2ccccc2c1O`, in [1], the Potency is 8.63 µM (active). Also, the Potency result in experiment [2], in experiment [3], in experiment [5], in experiment [16], in experiment [6] and in experiment [7] was “inactive” each time. Also, the Potency result in experiment [8], in experiment [9], in [10], in [11], in [12] and in [19] was “inactive” in each case. The Potency result in experiment [20], in [14], in experiment [17] and in experiment [18] was “inactive” in each case.
In the case of `CN(C)[C@@H](CCOc1cccc2ccccc12)c1ccccc1`, the Potency entry in experiment [1], in experiment [2], in experiment [3], in experiment [4], in experiment [5] and in [6] was “inactive” throughout. Moreover, the Potency entry in [7], in experiment [8], in [12], in experiment [19], in experiment [13] and in experiment [17] was “inactive” in each case. The Potency entry in [18] is “inactive”. Also, the values for the Potency in [9] and in experiment [10] were 3.26 µM (active) and 10.7 µM (active), respectively.
For `CCCCCCCC/C=C\CCCCCCCC(=O)NCc1ccc(O)c(OC)c1`, the Potency result in [1], in experiment [2], in experiment [15], in experiment [4], in experiment [5] and in experiment [16] was “inactive” throughout. The Potency result in experiment [6], in experiment [7], in experiment [8], in experiment [9], in experiment [10] and in experiment [11] was “inactive” in each case. Further, the Potency entry in experiment [12], in [20], in experiment [13], in [17] and in experiment [18] was “inactive” throughout.
Turning to `CN(C)c1ccc(SC#N)cc1`, the Potency in experiment [1] is 24.3 µM (active). For the same molecule, the Potency result in [2], in experiment [3], in experiment [4], in experiment [5], in experiment [16] and in experiment [6] was “inactive” in each case. Further, the Potency entry in experiment [7], in experiment [8], in [9], in experiment [10], in [11] and in experiment [12] was “inactive” each time. Besides, the Potency entry in [19], in experiment [20], in [13], in experiment [14], in experiment [17] and in [18] was “inactive” in each case.
Turning to `COc1ccc2nc(S(=O)Cc3ncc(C)c(OC)c3C)[nH]c2c1` (stereo not drawn), in experiment [1], the Potency was 67.8 µM (active) and 26.6 µM (active). For the same molecule, the Potency entry in experiment [2], in [3], in experiment [16], in experiment [6], in experiment [7] and in experiment [13] was “inactive” each time. In addition, the Potency entry in experiment [17] and in experiment [18] was “inactive” each time.
On to `CCC(C)C(C)=O` (stereo not drawn), for which the Potency entry in [1], in [2], in experiment [15], in [16], in experiment [6] and in experiment [7] was “inactive” throughout. Further, the Potency result in experiment [9], in experiment [12], in [19], in [20], in [13] and in experiment [14] was “inactive” in each case. The Potency result in [17] and in experiment [18] was “inactive” in each case.

The values are drawn from PubChem BioAssay (Tox21).
